Legend:
[1] = target: Mitogen-activated protein kinase 3 (Homo sapiens) (UniProt P27361); details: at 1 µM;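 also: values are mean percent inhibition of MAPK3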
[2] = target: SRSF protein kinase 3 (Homo sapiens) (UniProt Q9UPE1); details: at 0.1 µM
[3] = target: SRSF protein kinase 3 (Homo sapiens) (UniProt Q9UPE1); details: at 1 µM
[4] = target: Mitogen-activated protein kinase 14 (Homo sapiens) (UniProt Q16539); details: at 0.1 µM
[5] = target: Mitogen-activated protein kinase 14 (Homo sapiens) (UniProt Q16539); details: at 1 µM
[6] = target: Mitogen-activated protein kinase 11 (Homo sapiens) (UniProt Q15759); details: at 0.1 µM
Mitogen-activated protein kinase 11 (Homo sapiens), sequence (Q15759 whole entry): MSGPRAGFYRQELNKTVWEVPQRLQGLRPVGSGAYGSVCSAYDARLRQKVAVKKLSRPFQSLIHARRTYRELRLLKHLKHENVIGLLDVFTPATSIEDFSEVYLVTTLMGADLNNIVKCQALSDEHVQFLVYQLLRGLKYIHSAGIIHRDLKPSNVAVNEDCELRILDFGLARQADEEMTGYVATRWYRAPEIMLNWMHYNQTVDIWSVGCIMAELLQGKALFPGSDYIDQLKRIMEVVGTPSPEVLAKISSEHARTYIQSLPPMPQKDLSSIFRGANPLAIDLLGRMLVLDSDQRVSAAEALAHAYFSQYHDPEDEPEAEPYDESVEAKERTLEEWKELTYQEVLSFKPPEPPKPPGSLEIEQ

[7] = target: Mitogen-activated protein kinase 11 (Homo sapiens) (UniProt Q15759); details: at 1 µM
[8] = target: T1, Mitogen-activated protein kinase 13 (Homo sapiens) (UniProt O15264); details: at 0.1 µM
T1 sequence (whole entry): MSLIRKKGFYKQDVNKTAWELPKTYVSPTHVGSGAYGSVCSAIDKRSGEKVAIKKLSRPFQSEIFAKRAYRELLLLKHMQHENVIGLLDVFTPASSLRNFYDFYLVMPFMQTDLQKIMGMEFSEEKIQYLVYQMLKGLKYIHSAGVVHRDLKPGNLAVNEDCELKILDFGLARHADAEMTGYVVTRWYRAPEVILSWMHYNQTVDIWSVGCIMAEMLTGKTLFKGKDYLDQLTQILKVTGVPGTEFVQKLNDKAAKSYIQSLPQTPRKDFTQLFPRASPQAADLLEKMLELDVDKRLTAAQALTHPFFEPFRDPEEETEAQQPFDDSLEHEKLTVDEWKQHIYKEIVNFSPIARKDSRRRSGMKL

[9] = target: T1, Mitogen-activated protein kinase 13 (Homo sapiens); details: at 1 µM
[10] = target: T2, Mitogen-activated protein kinase 12 (Homo sapiens) (UniProt P53778); details: at 0.1 µM
T2 sequence (whole entry): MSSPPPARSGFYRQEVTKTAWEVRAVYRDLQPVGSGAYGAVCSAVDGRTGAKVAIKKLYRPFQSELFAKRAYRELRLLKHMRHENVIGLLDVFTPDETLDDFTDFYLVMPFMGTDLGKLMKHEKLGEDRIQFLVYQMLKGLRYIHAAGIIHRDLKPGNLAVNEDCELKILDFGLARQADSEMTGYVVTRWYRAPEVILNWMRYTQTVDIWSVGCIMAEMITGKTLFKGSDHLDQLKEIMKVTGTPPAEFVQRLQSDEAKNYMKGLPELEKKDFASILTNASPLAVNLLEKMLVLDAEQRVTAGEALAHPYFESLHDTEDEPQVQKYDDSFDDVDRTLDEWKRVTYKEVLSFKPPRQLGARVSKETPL

Mitogen-activated protein kinase 14 (Homo sapiens), sequence (Q16539 whole entry): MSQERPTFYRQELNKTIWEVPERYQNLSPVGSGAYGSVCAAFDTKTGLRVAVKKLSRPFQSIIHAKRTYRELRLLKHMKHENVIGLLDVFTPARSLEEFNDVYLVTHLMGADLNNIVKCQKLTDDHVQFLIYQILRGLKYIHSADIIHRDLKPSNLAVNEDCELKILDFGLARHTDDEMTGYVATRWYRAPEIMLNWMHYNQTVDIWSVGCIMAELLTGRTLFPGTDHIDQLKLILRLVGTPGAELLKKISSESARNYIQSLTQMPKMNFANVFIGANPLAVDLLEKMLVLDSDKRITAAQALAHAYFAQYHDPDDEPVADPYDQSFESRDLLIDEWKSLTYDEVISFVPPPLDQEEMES
SRSF protein kinase 3 (Homo sapiens), sequence (Q9UPE1 whole entry): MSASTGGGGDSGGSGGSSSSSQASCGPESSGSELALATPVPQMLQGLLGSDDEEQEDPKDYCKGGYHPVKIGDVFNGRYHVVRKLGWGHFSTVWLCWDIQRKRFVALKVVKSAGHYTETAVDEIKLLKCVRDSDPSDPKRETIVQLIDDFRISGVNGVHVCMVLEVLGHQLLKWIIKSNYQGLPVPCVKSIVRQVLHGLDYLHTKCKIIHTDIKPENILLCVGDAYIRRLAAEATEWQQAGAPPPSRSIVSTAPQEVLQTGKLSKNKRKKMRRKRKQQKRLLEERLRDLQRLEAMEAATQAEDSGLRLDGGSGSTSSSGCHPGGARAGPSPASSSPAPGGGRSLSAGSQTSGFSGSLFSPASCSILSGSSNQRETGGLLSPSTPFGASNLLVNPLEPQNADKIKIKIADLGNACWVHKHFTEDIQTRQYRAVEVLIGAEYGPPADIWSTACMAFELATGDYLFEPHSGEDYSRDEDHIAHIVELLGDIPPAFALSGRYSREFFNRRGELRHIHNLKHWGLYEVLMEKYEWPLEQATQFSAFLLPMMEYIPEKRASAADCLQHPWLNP
Mitogen-activated protein kinase 3 (Homo sapiens), sequence (P27361 whole entry): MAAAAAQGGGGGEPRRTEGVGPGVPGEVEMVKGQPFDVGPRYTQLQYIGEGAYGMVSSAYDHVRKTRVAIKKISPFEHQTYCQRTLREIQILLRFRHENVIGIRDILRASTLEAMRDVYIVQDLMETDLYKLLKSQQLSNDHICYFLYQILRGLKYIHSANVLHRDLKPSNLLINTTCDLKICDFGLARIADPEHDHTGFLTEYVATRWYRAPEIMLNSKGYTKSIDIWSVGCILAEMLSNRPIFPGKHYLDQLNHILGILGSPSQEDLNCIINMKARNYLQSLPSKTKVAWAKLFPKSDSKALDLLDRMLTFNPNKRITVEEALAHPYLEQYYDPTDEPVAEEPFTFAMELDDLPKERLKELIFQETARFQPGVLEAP

SMILES	inhibition [1]	inhibition [2]	inhibition [3]	inhibition [4]	inhibition [5]	inhibition [6]	inhibition [7]	inhibition [8]	inhibition [9]	inhibition [10]
Fc1cccc(COc2ccc(Nc3ncnc4sc(-c5ccco5)cc34)cc2Cl)c1	4.3%	-0.82%	1.38%	7.31%	6.29%	4.57%	6.75%	4.02%	3.46%	3.22%
Cc1ccc2c(-c3ccnc(Nc4ccccc4)n3)c(-c3ccc(F)cc3)nn2n1	14.5%	1.07%	1.53%	71%	88.5%	34.1%	73.3%	-0.61%	5.7%	0.48%
Nc1ncc(-c2cccc(S(N)(=O)=O)c2)c2scc(-c3ccc(F)c(Cl)c3)c12	5.48%	-1.03%	0.1%	13.9%	55.9%	21.8%	62.3%	3.01%	1.94%	2.88%
CN1CCC(n2cnc(-c3ccc(F)cc3)c2-c2ccnc(Nc3ccccc3)n2)CC1	6.33%	0.1%	-0.07%	84.1%	90.8%	50.7%	81.4%	3.08%	22.5%	3.56%
CCOc1ccc2c(-c3ccnc(Nc4cccc(C(F)(F)F)c4)n3)cnn2n1	2.69%	-2.63%	1.62%	3.75%	1.48%	5.24%	2.69%	1.99%	0.75%	0.81%
Fc1ccc(-c2nn3ncccc3c2-c2ccnc(Nc3ccc4c(c3)OCCO4)n2)cc1	11.3%	-0.97%	-1.91%	72%	92.8%	48.6%	78.7%	3.53%	6.19%	2.92%
CCn1c(-c2nonc2N)nc2c(C#CC(C)(C)O)nc(OC[C@H](N)c3ccccc3)cc21	2.26%	3.21%	-2.11%	4.73%	7.11%	3.41%	4.89%	1.8%	1.9%	2.38%
CCn1cc(-c2ccnc3[nH]ccc23)c(-c2cccc(NC(=O)Nc3ccc(OCc4ccccc4)cc3)c2)n1	0.79%	-1.98%	-1.89%	0.81%	1.53%	5.07%	3.29%	-0.53%	-2.06%	-1.09%
NC(=O)c1sc(-n2cnc3ccc(C(F)(F)F)cc32)cc1OCc1ccccc1Br	0.62%	-1.67%	-0.41%	8.95%	10.3%	2.71%	5.44%	-1.12%	3.69%	1.64%
O=C(O[C@H]1CN[C@H](C#Cc2cc3ncnc(Nc4ccc(Cc5ccccc5)cc4)c3s2)C1)N1CCOCC1	2.11%	-2.44%	-1.14%	4.54%	2.37%	0.92%	4.95%	2.02%	0.36%	1.75%
COc1ccc(-c2oc3ncnc(N)c3c2-c2ccc(NC(=O)Nc3cc(C(F)(F)F)ccc3F)cc2)cc1	4.66%	2.74%	48.7%	4.62%	30.4%	5.32%	37.8%	1.95%	15.3%	-3.37%
COc1ccc(-c2cc3c(N)ncnc3o2)cc1	-1.51%	-0.13%	-0.8%	-1.46%	0.41%	-1.4%	-0.96%	-2.33%	-2.56%	-1.44%
CC(=O)NCc1cccc(C#Cc2cncnc2Nc2ccc(OCc3cccc(F)c3)c(Cl)c2)c1	2.72%	-1.32%	-1.8%	1.05%	-0.7%	1.26%	-0.84%	-3.33%	0.78%	0.11%
N#Cc1c(NC(=O)c2ccc(F)cc2)sc2c1CCCC2	-0.36%	-1.54%	0.88%	-0.55%	3.42%	1.36%	-0.91%	-0.62%	0.84%	0.35%
FC(F)(F)c1cccc(-c2nn3ncccc3c2-c2ccnc(Nc3ccc4c(c3)OCCO4)n2)c1	2.04%	-0.87%	-0.58%	30%	73.7%	14.1%	52.2%	0.07%	3.46%	3.07%
CCn1c(-c2nonc2N)nc2ccccc21	1.82%	2.33%	1.24%	1.01%	4.34%	3.58%	4.06%	2.36%	3.3%	0.66%
Nc1nc(-c2ccc(F)cc2)c(-c2ccc3ncccc3n2)s1	3.86%	-0.15%	2.22%	23.6%	76.4%	7.76%	33.1%	5.53%	5.76%	1.26%
Fc1ccc(-c2cc(-c3c[nH]nc3-c3ccccn3)ccn2)cc1	4.81%	-1.32%	1.09%	5.14%	37%	5.12%	12.5%	-1%	3.97%	2.24%
[O-][S+]1CCN(Cc2ccc(-c3ccc4ncnc(Nc5ccc(OCc6cccc(F)c6)c(Cl)c5)c4c3)o2)CC1	4.13%	-2.3%	-1%	15.9%	14.9%	7.73%	6.99%	4.67%	3%	3.02%
CS(=O)(=O)CCNCc1coc(-c2ccc3ncnc(Nc4ccc(OCc5ccccc5)cc4)c3c2)c1	4.16%	0.59%	-0.06%	3.52%	5.25%	1.13%	5.1%	1.6%	1.56%	1.93%

SMILES	inhibition [1]	inhibition [2]	inhibition [3]	inhibition [4]	inhibition [5]	inhibition [6]	inhibition [7]	inhibition [8]	inhibition [9]	inhibition [10]
CNC(=O)c1cccc(C#Cc2cncnc2Nc2ccc(OCc3cccc(F)c3)c(Cl)c2)c1	0.63%	-4.28%	-0.55%	-0.67%	3.2%	1.64%	1.73%	-0.77%	-0.49%	0.07%
c1ccc(COc2ccc(Nc3ncnc4ccc(-c5ccco5)cc34)cc2)cc1	1.18%	-1.34%	-0.68%	2.18%	2.81%	1.43%	0.27%	0.6%	-0.53%	0.76%
Cc1cccc2c1NC(=O)/C2=N\Nc1ccc(S(N)(=O)=O)cc1	2.55%	0.51%	1.03%	3.09%	5.54%	1.05%	1.3%	1.89%	3.48%	-3.68%
N#Cc1c(NC(=O)CN2CCOCC2)sc2c1CCCC2	6.78%	-1.65%	2.65%	5.67%	9.2%	1.86%	7.38%	6%	5.61%	3.4%
CC(C)COC(=O)c1ccc2c(c1)/C(=C/Nc1ccc(S(N)(=O)=O)cc1)C(=O)N2	13.5%	-1.27%	-1.97%	-0.94%	-2.21%	-0.49%	7.86%	-1%	1.38%	0.22%
CCCN1CCC(c2ccc(Nc3nc(Nc4cc(F)ccc4C(N)=O)c4cc[nH]c4n3)c(OC)c2)CC1	13.1%	0.67%	25.4%	1.69%	11.7%	6.28%	14.3%	0.03%	5.13%	1.44%
CNC(=O)c1cncc(/C=C/c2ccccc2Cl)c1	2.18%	-0.92%	2.45%	-6.55%	-0.16%	2.14%	2.01%	1.17%	-0.14%	-1.75%
COc1cccc(-n2ncc3c(N/N=C/c4ccc(F)cc4)ncnc32)c1	3.8%	-0.53%	1.02%	2.2%	7.4%	4.13%	6.02%	6.87%	6.81%	-0.23%
COC(=O)Nc1nc2ccc(S(=O)(=O)c3ccc(NC(=O)Nc4cc(C(F)(F)F)ccc4F)cc3)cc2[nH]1	3.32%	-1.38%	-1.81%	3.23%	8.81%	8.26%	8.9%	1.33%	2.66%	1.77%
COc1cc(N2CCN(C(C)C)CC2)ccc1Nc1nc(Nc2ccc(F)cc2C(N)=O)c2cc[nH]c2n1	5.68%	4.97%	4.84%	4.36%	8.96%	1.51%	9.48%	0.06%	2.28%	0.86%
Cc1ccc(O)cc1Nc1ccnc2cc(-c3ccccn3)ccc12	4.04%	1.4%	0.54%	13.9%	58.8%	4.81%	9.25%	5.51%	2.99%	1.52%
COC(=O)Nc1nc2ccc(Oc3ccc(NC(=O)Nc4cccc(Cl)c4)cc3)cc2[nH]1	-0.19%	-1.41%	1.25%	7.99%	12%	3.94%	8.82%	0.49%	-0.38%	0.03%
COc1cc(Nc2nccc(Nc3ccc4c(C)n[nH]c4c3)n2)cc(OC)c1OC	2.18%	1.08%	0.79%	4.78%	10%	2.04%	6.13%	3.72%	4.71%	-0.26%
Clc1ccc(-c2nn3ncccc3c2-c2ccnc(Nc3ccccc3)n2)cc1	0.24%	-0.67%	-1.16%	46.5%	82.8%	13.1%	58.8%	0.09%	1.39%	2.11%
Cc1cccc(Nc2ncc(-c3ccccc3)o2)c1	3.87%	3.41%	-1.61%	5.91%	6.59%	3.23%	6.62%	1.76%	2.94%	2.73%
COC(=O)c1sc(-n2cnc3cc(OC)c(OC)cc32)cc1OCc1ccccc1C(F)(F)F	2.3%	-0.91%	-2.27%	2.39%	9.56%	6.02%	8.21%	-0.67%	4.4%	0.89%
c1ccc(-c2nc3n(c2-c2ccc4c(c2)OCO4)CCC3)nc1	2.21%	-1.69%	-1.14%	4.21%	13.4%	0.27%	2.77%	1.49%	2.52%	1.78%
CCN(CC)S(=O)(=O)c1ccc(OC)c(Nc2ncc(-c3ccccc3)o2)c1	4.26%	0.09%	0.88%	1.78%	1.27%	3.74%	4.45%	-0.22%	-0.16%	-2.06%
COc1ccc2[nH]c3c4[nH]c5ccc(OC)cc5c4c4c(c3c2c1)C(=O)NC4=O	6.91%	1.23%	18.3%	4.65%	10.8%	3.15%	7.66%	0.8%	2.74%	4.16%

Reference: ChEMBL document CHEMBL1961873, “Compounds: GSK PKIS; Assays: Nanosyn kinase panel” (2012)
